Giardia killer = Small Molecules that selectively kill Giardia lamblia: qHTS. 0.15% of 340,000 active. Giardia lamblia trophozoite viability. activity change, % at 7.66 µM, hits read low; in the data active = activity change below about -80%; inconclusive = between about -30% and that limit;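 note: parasites exposed to compound for two days anaerobically before the ATP read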
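Giardia lamblia trophozoites (100 cells/well) were incubated with compounds for 48 h at 37 deg C under anaerobic conditions. Viability was read as ATP content by one-step luminescence after 15-30 min at room temperature.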
ELG1 DNA repair = qHTS screen for small molecules that inhibit ELG1-dependent DNA repair in human embryonic kidney (HEK293T) cells expressing luciferase-tagged ELG1 | Potency, µM (highest dose often 46.1 µM), inactives show top-dose activity change, negative = inhibition, usual class: inhibitors | HEK293T ELG1-luciferase reporter, luminescence, 16 h; DNA damage induced by 5-fluorouridine | AID 504467, 2011 | 2.3% of 330,000 active; note: potency is the fitted concentration of half-maximal effect; nearly all actives have a fitted effect of over 55% in size
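In this reporter screen, reduction of luminescence relative to DMSO vehicle indicated activity. Compounds and 5-fluorouridine were added together to 2,000 cells per well, incubated for 16 hr at 37 °C, then developed with ONE-Glo.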
IL-1B inflam inh = qHTS for Inhibitors of Inflammasome Signaling: IL-1-beta AlphaLISA Primary Screen; THP-1 LPS/ATP IL-1B secretion, AlphaLISA, 16 h; stronger effect = lower value; activity change, % at 57.5 µM; 4.7% of 360,000 active; AID 743279, 2014; in the data active = activity change below about -50%; inconclusive = mostly about -30% to -49%
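THP-1 cells pretreated 1 hr with compounds (up to 57.5 uM final), then stimulated with LPS (250 ng/mL final) plus ATP (1.25 mM final); secreted IL-1B measured by AlphaLISA after 16 hr, decreased signal indicating inhibition.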
TDP1 cell noCPT = qHTS for Inhibitors of human tyrosyl-DNA phosphodiesterase 1 (TDP1): qHTS in cells in absence of CPT; DT40 Tdp1-/- hTDP1 cells, no CPT, ATP luminescence, 48 h; Potency, µM (highest dose often 46.2 µM), inactives show at the highest dose activity change, negative = growth inhibition, actives largely listed as inhibitors; 15% of 420,000 active; AID 686978, 2013; note: potency is the fitted concentration of half-maximal effect; nearly all actives have a fitted effect of over 55% in size
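Seeded 400 DT40-hTDP1 cells/well (vehicle DMSO, no 20 nM CPT); pinned compounds; ≥48 hr at 37 °C; CellTiter-Glo luminescence as viability measure.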
TDP1 cell CPT = qHTS for Inhibitors of human tyrosyl-DNA phosphodiesterase 1 (TDP1): qHTS in cells in presence of CPT; Potency, µM (titrated, usually from 46.2 µM), for the others: at the top dose activity change, negative = growth inhibition, most hits filed as inhibitors; chicken DT40 Tdp1-/-;hTDP1 cells + 20 nM CPT, ATP luminescence, 48 h; AID 686979, 2013; 12% of 420,000 active; note: potency is the fitted concentration of half-maximal effect; nearly all actives have a fitted effect of over 55% in size
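Chicken DT40 Tdp1-/- cells stably complemented with human TDP1 were seeded at 400 cells/well in medium containing 20 nM camptothecin, exposed to pin-transferred compounds, and grown at 37 °C for at least 48 hr. Viability was read as ATP luminescence.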
TDP1 inh = qHTS Assay for Inhibitors of Tyrosyl-DNA Phosphodiesterase (TDP1). Tyrosyl-DNA phosphodiesterase 1 (Homo sapiens), Q9NUW8. recombinant TDP1, AlphaScreen DNA substrate cleavage. Potency, µM (top dose mostly 130 µM), inactives show at the highest dose activity change, negative = inhibition, usual class: inhibitors. 0.28% of 350,000 active. AID 485290, 2010; note: potency is the fitted concentration of half-maximal effect; nearly all actives have a fitted effect of over 40% in size
Target sequence (Q9NUW8 whole entry, looked up): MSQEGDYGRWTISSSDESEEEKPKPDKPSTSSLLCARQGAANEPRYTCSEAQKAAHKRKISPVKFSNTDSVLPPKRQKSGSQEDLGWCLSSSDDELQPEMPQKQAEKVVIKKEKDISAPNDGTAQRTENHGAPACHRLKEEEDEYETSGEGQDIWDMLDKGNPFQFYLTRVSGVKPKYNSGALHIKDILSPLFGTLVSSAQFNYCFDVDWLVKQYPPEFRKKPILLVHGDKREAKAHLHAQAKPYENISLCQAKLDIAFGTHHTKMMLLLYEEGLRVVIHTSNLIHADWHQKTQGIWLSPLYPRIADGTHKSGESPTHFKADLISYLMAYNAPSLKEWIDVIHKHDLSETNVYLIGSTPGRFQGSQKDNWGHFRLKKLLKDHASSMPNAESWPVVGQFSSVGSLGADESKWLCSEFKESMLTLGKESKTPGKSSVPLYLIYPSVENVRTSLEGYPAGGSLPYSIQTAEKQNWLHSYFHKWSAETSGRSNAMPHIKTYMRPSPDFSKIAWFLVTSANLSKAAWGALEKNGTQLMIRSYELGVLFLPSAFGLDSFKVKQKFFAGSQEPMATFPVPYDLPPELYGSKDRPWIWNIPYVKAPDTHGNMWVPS
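Enzyme-compound mixtures sat 15 min at room temperature, followed by a 5 min reaction with 15 nM final substrate and 10 min with AlphaScreen beads. Recombinant human Tdp1 was used at 1 nM final.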
The depositor's hits bear a star; ? = inconclusive; . = no result shown; [ ] = dose if it differs, or a comment. Rows were chosen to be rich in hits. Some 19% of all compounds tested hit in one or more screens of this group. Unless noted, calls come from the whole dose curve; as a rule, active = well fitted curve in the direction sought with a large enough effect; inconclusive = small, poorly fitted or top-dose-only effect, or another doubt; inactive = no such curve, though single readings can be large; an effect the other way counts as inactive or inconclusive. % is set by controls: 0 for no effect and ±100 for the full control effect.

SMILES	Giardia killer	ELG1 DNA repair	IL-1B inflam inh	TDP1 cell noCPT	TDP1 cell CPT	TDP1 inh
CC1(C(=O)Nc2cccc(Oc3ccccc3)c2)Cc2c(-c3ccccc3)ccnc2O1 (stereo unspecified)	.	.	-24.8	?	?	.
COc1ccc(-n2cc(C(=O)NCc3ccc(Cl)cc3)c3ccccc3c2=O)cc1	.	.	.	?	?	0.0%
COCc1[nH]nc2c1C(c1ccnc3ccccc13)C(C#N)=C(N)O2 (stereo unspecified)	-1.5	11.4%	-25.1	9.2µM*	18.4µM*	7.1%
CC(C)(C)c1ccc(S(=O)(=O)Nc2ccc(Cc3ccncc3)cc2)cc1	-8.6	6.3%	?	16.4µM*	?	11.3%
CCCn1c(SCC(=O)NCc2ccc(Cl)cc2)n[nH]c1=O	1.3	-17.8%	1.9	-9.2%	8.8%	-4.7%
Cc1cccc(NC(=O)CN(CC2CCCO2)C(=O)c2oc3ccccc3c2C)c1C (stereo unspecified)	1.0	?	12.2	?	29.1µM*	0.6%
COCc1nc2c([nH]1)c(=O)n(C)c(=O)n2CC(C)C	-2.3	?	-9.3	-5.8%	1.5%	7.1%[56.1 µM]
CC(O)CNc1nc2c(c(=O)n(Cc3ccc(Cl)c(Cl)c3)c(=O)n2C)n1C (stereo unspecified)	10.7	?	?	?	?	8.4%
O=C(Nc1ccccc1C(F)(F)F)N1CCC2(CC1)Oc1ccccc1C(=O)N2Cc1ccccc1F	.	.	.	16.4µM*	?	-5.9%
CCOC(=O)c1cnc2ccc(OCC)cc2c1Nc1cc(Cl)c(OC)cc1OC	.	.	.	25.9µM*	14.6µM*	-0.6%
CCOC(=O)N1CCN(Cc2nc3cc(NC(=O)c4cccc(C)c4)ccc3n2C(C)C)CC1	.	.	.	0.731µM*	0.92µM*	6.8%
Cc1ccc(N2C(=O)CS(=O)(=O)C23C(=O)N(Cc2ccccc2C)c2ccccc23)cc1Cl (stereo unspecified)	.	.	.	?	?	4.2%
COc1cc(OC)cc(C(=O)OCC(=O)NC2CCCCCC2)c1	2.1	1.3%	12.0	17.0%	-20.4%	1.8%
COc1ccc(-n2nnnc2C(c2cccs2)N2CCN(C/C=C/c3ccccc3)CC2)cc1 (stereo unspecified)	.	.	0.0	16.4µM*	16.4µM*	.
O=C(Nc1ccccc1F)C(Cc1ccccc1)n1cccc1 (stereo unspecified)	.	.	.	14.6µM*	?	8.8%
CN(C)C(=O)C[C@@H]1C=C[C@@H](NC(=O)C2CCC2)[C@@H](CO)O1	.	.	-6.4	8.4%	-4.2%	.
Cc1ccc(NC(=O)COC(=O)c2ccc(OCc3c(C)noc3C)cc2)cc1S(=O)(=O)N1CCOCC1	-12.7	-12.9%	3.7	-16.2%	5.9%	4.2%
O=C(Cc1ccc([N+](=O)[O-])cc1)Oc1ccccc1	-8.1	.	6.8	-1.2%	7.5%	.
NC(Cc1ccc(C(F)(F)F)cc1)c1csc(Nc2ccc(C(=O)c3ccccc3)cc2)n1 (stereo unspecified)	.	.	-69.9*	?	?	.
Cc1cccc(CNC(=O)c2cnn(-c3ncc4c(n3)-c3ccccc3CC4)c2C2CC2)n1	.	.	.	5.1%	6.6%[9.04 µM]	.
CCCCn1c(CN2CCN(c3ccccc3)CC2)nc2c1c(=O)n(C)c(=O)n2C	-19.5	?	62.0	2.31µM*	1.46µM*	5.4%
Cc1cc(C)cc(NC(=O)C(Cc2ccccc2)N2Cc3ccccc3C2=O)c1 (stereo unspecified)	.	.	.	?	-17.6%	7.5%
N#C/C(=C\c1ccc(O)c(O)c1)C(=O)NCCCc1ccccc1	5.5	-5.5%	-4.7	4.11µM*	?	10.8%
O=[N+]([O-])c1cccc(OCC(O)CN2CCN(S(=O)(=O)c3cc(Cl)ccc3Cl)CC2)c1 (stereo unspecified)	-14.6	?	?	?	-24.7%	5.7%

Assay outcomes as filed in PubChem BioAssay.
